# In PubChem BioAssay (NCATS):
# Where “and” joins values, the source holds several entries; their conditions need not be identical. Equal entries are not always repeated. Unmarked numbers belong to inactive results. Results filed as inconclusive are left out. Entries that show only a call come without a potency. Calls of active or inactive are those of the source. Unless noted, the call rests on the fitted dose curve; in most records, active means well fitted curve in the direction sought with a large enough effect; inconclusive means small, poorly fitted or top-dose-only effect, or another doubt; inactive means no such curve, though single readings can be large; an effect the other way counts as inactive or inconclusive.
# Tests used:
# [1] = target: Cytochrome P450 2D6 (Homo sapiens) (UniProt P10635); assay: qHTS Assay for Inhibitors and Substrates of Cytochrome P450 2D6 (AID 891); further: nearly all actives have a fitted effect of over 60% in size; further: potency means the concentration at half of the fitted maximal effect
# Sequence of Cytochrome P450 2D6 (Homo sapiens) (P10635 whole entry, looked up): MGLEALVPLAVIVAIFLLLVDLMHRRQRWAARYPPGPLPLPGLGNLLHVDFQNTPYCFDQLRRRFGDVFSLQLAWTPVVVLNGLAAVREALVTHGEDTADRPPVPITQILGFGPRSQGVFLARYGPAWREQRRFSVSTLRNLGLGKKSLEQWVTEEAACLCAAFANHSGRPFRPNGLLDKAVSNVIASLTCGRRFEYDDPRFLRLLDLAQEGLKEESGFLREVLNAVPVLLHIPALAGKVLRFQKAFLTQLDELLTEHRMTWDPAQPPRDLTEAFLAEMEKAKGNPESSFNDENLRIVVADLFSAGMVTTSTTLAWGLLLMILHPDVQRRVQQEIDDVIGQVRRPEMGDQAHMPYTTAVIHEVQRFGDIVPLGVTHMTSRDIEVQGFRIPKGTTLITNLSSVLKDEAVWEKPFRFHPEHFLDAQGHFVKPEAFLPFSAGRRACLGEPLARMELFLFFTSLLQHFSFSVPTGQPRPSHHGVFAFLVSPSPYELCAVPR
# Procedure, shortened: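 Luminescent read-out of luciferin formed by 5 nM human CYP2D6 demethylating 30 uM Luciferin-ME EGE (Km level) over 60 min at room temperature after NADPH regeneration addition. Data normalized to full inhibition by 1.43 uM quinidine.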
# [2] = qHTS Assay for Identification of Small Molecule Antagonists for Thrombopoietin (TPO) Signaling Pathway (AID 918); details: TPO-dependent cell signaling reporter, antagonist mode; further: potency means the concentration at half of the fitted maximal effect; nearly all actives have a fitted effect of over 60% in size
# Procedure, shortened: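 Antagonist mode at EC50 TPO (26 pM) in IL-3-free medium; murine Ba/F3 cells with human TPO receptor and GPIIb-promoter luciferase, 24 hrs at 37 C before luminescent detection.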
# [3] = target: Pyruvate kinase PKM (Homo sapiens) (UniProt P14618); assay: qHTS Assay for Inhibitors of Human Muscle Pyruvate Kinase (AID 958)
# Sequence of Pyruvate kinase PKM (Homo sapiens) (P14618 whole entry, looked up): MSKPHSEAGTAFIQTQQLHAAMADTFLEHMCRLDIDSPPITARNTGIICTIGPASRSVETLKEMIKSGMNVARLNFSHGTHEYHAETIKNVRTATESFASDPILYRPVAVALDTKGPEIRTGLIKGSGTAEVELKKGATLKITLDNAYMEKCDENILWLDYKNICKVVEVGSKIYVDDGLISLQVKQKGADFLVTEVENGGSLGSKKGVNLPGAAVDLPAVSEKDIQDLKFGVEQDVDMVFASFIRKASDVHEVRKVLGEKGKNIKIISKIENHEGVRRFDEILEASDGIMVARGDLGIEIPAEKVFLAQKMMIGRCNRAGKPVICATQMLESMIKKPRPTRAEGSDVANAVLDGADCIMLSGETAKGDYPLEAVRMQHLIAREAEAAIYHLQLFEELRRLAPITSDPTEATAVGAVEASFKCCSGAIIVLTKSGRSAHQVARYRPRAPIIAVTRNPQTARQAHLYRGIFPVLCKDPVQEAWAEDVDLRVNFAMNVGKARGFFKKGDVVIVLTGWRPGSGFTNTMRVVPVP
# Procedure, shortened: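 Screening used highly purified human pyruvate kinase M2 under submaximal activity, with PEP at its Km and ADP below Km. After an hour at room temperature, ATP was read by luciferase luminescence.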
# [4] = target: Alpha-galactosidase A (Homo sapiens) (UniProt P06280); assay: Counterscreen for Glucocerebrosidase Inhibitors: qHTS Assay for Human alpha-Galactosidase at pH 4.5 (AID 992)
# Sequence of Alpha-galactosidase A (Homo sapiens) (P06280 whole entry, looked up): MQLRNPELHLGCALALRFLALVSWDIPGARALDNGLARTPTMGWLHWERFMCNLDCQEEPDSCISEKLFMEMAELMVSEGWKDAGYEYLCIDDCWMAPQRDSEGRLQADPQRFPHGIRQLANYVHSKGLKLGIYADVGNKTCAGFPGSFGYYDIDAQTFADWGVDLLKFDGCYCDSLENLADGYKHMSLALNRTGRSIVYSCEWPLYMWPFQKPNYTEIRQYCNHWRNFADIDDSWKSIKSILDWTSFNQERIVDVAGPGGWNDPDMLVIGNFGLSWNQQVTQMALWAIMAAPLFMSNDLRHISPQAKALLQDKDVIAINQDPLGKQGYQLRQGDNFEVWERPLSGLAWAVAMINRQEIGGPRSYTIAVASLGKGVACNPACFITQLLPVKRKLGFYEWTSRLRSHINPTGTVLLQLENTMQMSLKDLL
# Procedure, shortened: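 Citrate buffer pH 4.5, Tween-20 0.005%. Enzyme 2 nM, substrate 80 uM, 20 min RT. Stop pH 10. Fluorescence Ex 365/Em 440. AC50 by Hill fit.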
# [5] = target: DNA dC->dU-editing enzyme APOBEC-3G (Homo sapiens) (UniProt Q9HC16); assay: qHTS for inhibitors of Vif-A3G interactions: Validation (AID 588379)
# Sequence of DNA dC->dU-editing enzyme APOBEC-3G (Homo sapiens) (Q9HC16 whole entry, looked up): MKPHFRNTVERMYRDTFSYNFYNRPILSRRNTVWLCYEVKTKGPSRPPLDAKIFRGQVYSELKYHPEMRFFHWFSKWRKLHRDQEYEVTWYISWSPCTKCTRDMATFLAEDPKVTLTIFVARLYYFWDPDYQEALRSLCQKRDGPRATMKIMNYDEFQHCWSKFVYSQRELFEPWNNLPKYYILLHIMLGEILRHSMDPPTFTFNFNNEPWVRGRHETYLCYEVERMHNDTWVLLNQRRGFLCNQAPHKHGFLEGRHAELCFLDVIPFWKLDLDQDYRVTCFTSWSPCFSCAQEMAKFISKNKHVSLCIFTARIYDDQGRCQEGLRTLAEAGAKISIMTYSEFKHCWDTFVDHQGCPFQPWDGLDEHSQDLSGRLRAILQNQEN
# Procedure, shortened: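 Yellow fluorescence (Ex 488, Em 500-530) of Vif-coexpressing HeLa A3G-eYFP cells, scanned by Acumen cytometer, reports blocked A3G degradation. Cells plated at 700/well overnight at 37 deg C before compound addition, then a further overnight compound incubation at 37 deg C.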
# [6] = qHTS Assay for Identification of Small Molecule Antagonists for NFkB Signaling Pathway (AID 895; active means well fitted inhibition curve with a large enough effect in the signal ratio, with a control signal flat, not every such curve was filed as active; the % refers to the signal ratio; further: potency means the concentration at half of the fitted maximal effect)
# Procedure, shortened: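 NFkB-bla ME-180 cervical carcinoma cells with beta-lactamase reporter under NFkB response element; compounds added, then TNF alpha at 10 pM final (EC50), 5 h at 37 C. LiveBLAzer substrate 2 h, room temperature; emission 460/530 nm at 405 nm excitation.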
# [7] = target: Cytochrome P450 2C9 (Homo sapiens) (UniProt P11712); assay: qHTS Assay for Inhibitors and Substrates of Cytochrome P450 2C9 (AID 883); further: nearly all actives have a fitted effect of over 60% in size
# Sequence of Cytochrome P450 2C9 (Homo sapiens) (P11712 whole entry, looked up): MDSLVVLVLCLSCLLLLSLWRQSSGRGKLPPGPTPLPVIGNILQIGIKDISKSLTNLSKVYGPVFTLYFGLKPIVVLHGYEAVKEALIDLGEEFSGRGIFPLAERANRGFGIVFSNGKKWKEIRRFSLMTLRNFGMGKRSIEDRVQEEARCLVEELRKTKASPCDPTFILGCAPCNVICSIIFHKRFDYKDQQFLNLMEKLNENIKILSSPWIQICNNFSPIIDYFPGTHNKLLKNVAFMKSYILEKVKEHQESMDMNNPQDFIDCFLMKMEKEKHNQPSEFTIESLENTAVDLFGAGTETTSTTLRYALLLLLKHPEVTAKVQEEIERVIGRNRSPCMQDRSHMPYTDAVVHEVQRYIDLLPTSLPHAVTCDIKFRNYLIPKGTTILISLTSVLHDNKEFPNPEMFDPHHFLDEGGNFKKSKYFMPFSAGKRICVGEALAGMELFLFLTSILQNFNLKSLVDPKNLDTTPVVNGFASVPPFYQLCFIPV
# Procedure, shortened: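 A luminogenic readout tracked human CYP2C9 (10nM) converting deoxyluciferin (100uM, at KM) in 25mM KPO4 during 60 min at 37C with regenerated NADPH. Values normalized to 57uM sulphaphenazole as complete inhibition.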
# [8] = target: Cytochrome P450 2C19 (Homo sapiens) (UniProt P33261); assay: qHTS Assay for Inhibitors and Substrates of Cytochrome P450 2C19 (AID 899); further: nearly all actives have a fitted effect of over 60% in size
# Sequence of Cytochrome P450 2C19 (Homo sapiens) (P33261 whole entry, looked up): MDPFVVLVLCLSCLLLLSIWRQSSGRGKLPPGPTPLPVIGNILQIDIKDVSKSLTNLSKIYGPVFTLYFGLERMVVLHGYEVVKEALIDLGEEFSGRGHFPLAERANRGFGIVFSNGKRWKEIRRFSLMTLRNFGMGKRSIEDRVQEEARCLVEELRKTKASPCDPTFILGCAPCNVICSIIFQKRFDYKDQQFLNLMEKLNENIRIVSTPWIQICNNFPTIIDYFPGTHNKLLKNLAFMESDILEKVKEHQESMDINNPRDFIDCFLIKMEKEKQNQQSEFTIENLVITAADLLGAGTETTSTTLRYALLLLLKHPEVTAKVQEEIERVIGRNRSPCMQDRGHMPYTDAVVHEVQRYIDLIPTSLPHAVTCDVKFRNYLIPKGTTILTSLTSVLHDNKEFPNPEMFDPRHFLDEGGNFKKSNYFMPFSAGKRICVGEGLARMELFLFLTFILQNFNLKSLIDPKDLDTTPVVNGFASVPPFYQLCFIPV
# Procedure, shortened: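 NADPH-dependent conversion of Luciferin-H EGE (10uM, at KM) by 5nM enzyme in 50mM KPO4, 60 min at 37C following 10 min compound preincubation. Stopped with luciferin detection buffer; luminescence read after 20 min.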
# [9] = S16 Schwann cell viability assay (CellTiter-Glo assay) (AID 624031);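 further: native untransfected S16 rat Schwann cells; cellular ATP luminescence as a viability measure; series mostly up to about 58 µM; nearly all actives have a fitted effect of over 70% in size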
# Procedure, shortened: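 Parental S16 cells, 24 h compound, 37 °C. ATP-luminescence viability; DMSO = 0% activity, empty wells as reference; curves classified by fit quality and efficacy.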
# [10] = target: Muscarinic acetylcholine receptor M1 (Rattus norvegicus) (UniProt P08482); assay: qHTS Assay for Antagonists of Acetylcholine Muscarinic M1 Receptor: Kinetic Measurement of Intracellular Calcium Response (AID 943); further: nearly all actives have a fitted effect of over 75% in size; further: potency means the concentration at half of the fitted maximal effect
# Sequence of Muscarinic acetylcholine receptor M1 (Rattus norvegicus) (P08482 whole entry, looked up): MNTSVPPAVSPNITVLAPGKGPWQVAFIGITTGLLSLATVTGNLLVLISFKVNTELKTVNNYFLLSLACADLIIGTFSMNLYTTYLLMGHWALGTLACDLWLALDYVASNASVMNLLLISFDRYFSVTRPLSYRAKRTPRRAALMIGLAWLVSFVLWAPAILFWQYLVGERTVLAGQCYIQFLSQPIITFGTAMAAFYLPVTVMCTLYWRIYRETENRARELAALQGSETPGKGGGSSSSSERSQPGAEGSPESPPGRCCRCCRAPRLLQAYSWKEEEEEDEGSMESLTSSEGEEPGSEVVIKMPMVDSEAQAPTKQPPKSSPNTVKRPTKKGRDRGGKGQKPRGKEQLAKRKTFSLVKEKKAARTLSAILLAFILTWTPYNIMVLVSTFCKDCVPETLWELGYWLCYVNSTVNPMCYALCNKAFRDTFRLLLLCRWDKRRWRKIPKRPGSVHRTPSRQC
# Procedure, shortened: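 Quantitative HTS in CHO-M1 (rat receptor) cells: 10 min compound exposure ahead of 100 nM carbachol, Fluo-4 fluorescence followed 4 min, value expressed as peak-to-basal ratio.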
# [11] = target: Pyruvate kinase (Leishmania mexicana) (UniProt Q27686); assay: qHTS Validation Assay for Inhibitors of Leishmania Mexicana Pyruvate Kinase (AID 945)
# Sequence of Pyruvate kinase (Leishmania mexicana) (Q27686 2-499 E452W): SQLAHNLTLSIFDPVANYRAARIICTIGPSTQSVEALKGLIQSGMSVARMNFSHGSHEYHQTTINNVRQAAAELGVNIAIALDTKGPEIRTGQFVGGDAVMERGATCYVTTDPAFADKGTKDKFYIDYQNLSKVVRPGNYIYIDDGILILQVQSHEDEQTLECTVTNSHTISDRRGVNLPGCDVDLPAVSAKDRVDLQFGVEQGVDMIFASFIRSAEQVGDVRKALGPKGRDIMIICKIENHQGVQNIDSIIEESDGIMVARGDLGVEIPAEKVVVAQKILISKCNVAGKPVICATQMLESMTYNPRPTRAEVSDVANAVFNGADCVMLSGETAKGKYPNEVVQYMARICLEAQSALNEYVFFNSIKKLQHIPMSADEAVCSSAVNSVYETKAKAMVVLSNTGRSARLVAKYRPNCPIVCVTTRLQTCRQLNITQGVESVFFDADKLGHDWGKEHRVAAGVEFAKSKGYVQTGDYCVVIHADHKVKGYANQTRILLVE
# Procedure, shortened: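 Compounds are tested as eight-point concentration series. Reactions contain 0.2 nM LmPYK E451W, 0.5 mM PEP, 0.1 mM ADP, 7 mM MgCl2 and 50 mM KCl at pH 7.2, run 1 h at room temperature, then read by PKLight luminescence.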
# [12] = qHTS Assay for Identification of Small Molecule Agonists for Hypoxia Response Element Signaling Pathway (AID 914; active means well fitted activation curve with a large enough effect in the signal ratio, with a control signal flat, not every such curve was filed as active; the % refers to the signal ratio); details: ME-180 (cervical carcinoma) HRE-bla reporter, beta-lactamase ratio, CoCl2, 17 h; activation: active compounds read high
# Procedure, shortened: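 A beta-lactamase reporter under hypoxia response element control in ME-180 cells served as the system. Compound titrations plus EC50 CoCl2 ran 17 h at 37 degrees Celsius; AC50 values were fitted from %Activity.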
# [13] = target: Cytochrome P450 3A4 (Homo sapiens) (UniProt P08684); assay: qHTS Assay for Inhibitors and Substrates of Cytochrome P450 3A4 (AID 884); further: nearly all actives have a fitted effect of over 50% in size; further: potency means the concentration at half of the fitted maximal effect
# Sequence of Cytochrome P450 3A4 (Homo sapiens) (P08684 whole entry, looked up): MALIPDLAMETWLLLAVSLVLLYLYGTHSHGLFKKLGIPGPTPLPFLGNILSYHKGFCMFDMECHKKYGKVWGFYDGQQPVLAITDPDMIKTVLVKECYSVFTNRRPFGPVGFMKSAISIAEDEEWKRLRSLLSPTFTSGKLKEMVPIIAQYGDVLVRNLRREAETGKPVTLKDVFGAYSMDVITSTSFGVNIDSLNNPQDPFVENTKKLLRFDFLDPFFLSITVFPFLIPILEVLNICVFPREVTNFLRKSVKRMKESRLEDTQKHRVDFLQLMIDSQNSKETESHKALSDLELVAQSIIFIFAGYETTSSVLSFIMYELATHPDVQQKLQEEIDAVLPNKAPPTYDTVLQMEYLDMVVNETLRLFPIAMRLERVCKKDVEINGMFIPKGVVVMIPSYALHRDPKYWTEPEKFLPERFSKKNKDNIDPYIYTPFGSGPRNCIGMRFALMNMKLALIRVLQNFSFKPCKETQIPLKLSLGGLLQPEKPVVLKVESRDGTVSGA
# Procedure, shortened: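 Luminescent readout of luciferin produced by CYP3A4 (20 nM) dealkylation of Luciferin-PPXE, 25 uM (its KM). NADPH-driven reaction ran 60 min at RT after 10 min compound preincubation; data scaled to 57 uM ketoconazole as 100% inhibition.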
# [14] = Confirmation and Secondary Assay for Modulators of Hemoglobin Beta Chain Splicing at IVS2 654 locus (AID 910);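 further: per-well total GFP intensity by laser scanning cytometry after 2-day treatment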
# Procedure, shortened: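 HeLa cells stably carrying EGFP interrupted by mutant beta-globin IVS2-654 intron (CMV-driven) were treated with compound for 2 days at 37C; corrected splicing was scored as total peak GFP intensity per well (488 nm excitation, 500-520 nm emission).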
# [15] = Confirmation and Secondary Assay for Modulators of Hemoglobin Beta Chain Splicing at IVS2 705 locus (AID 930);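 further: HeLa cells stably expressing the EGFP-705 splicing reporter; GFP fluorescence per well restored by corrected splicing of the IVS2-705 intron in EGFP; series mostly up to about 46 µM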
# Procedure, shortened: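 Fluorescence gain (488 nm laser, 500-520 nm PMT) reflects restored correct splicing of a mutant IVS2-705 intron inside EGFP in stably transfected HeLa cells after 2-day compound treatment.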
compound,measurement,setting,value
CN1CCc2cccc3c2[C@@H]1Cc1ccc(O)c(O)c1-3,Potency,[1],inactive
same,Potency,[2],12.6 µM (active)
same,outcome,[3],inactive
same,outcome,[4],inactive
same,outcome,[5],inactive
C=CCc1ccccc1OC[C@H](O)CNC(C)C,Potency,[1],6.31 µM (active)
same,Potency,[6],3.16 µM (active)
same,outcome,[4],inactive
C[C@@]12CCC(=O)C=C1CC[C@H]1[C@H]3CC[C@](O)(C(=O)CO)[C@]3(C)CC(=O)[C@@H]12,Potency,[7],inactive
same,Potency,[1],inactive
same,Potency,[8],inactive
NC(=O)OC[C@H](O)COc1ccc(Cl)cc1,Potency,[9],inactive
COc1cc(=O)n(C)c2c(OC[C@@H](O)C(C)(C)O)cccc12,Potency,[7],inactive
same,Potency,[1],inactive
same,Potency,[8],inactive
same,Potency,[10],inactive
COCCc1ccc(OC[C@H](O)CNC(C)C)cc1,Potency,[6],inactive
same,outcome,[11],inactive
same,outcome,[4],inactive
CCCN[C@@H](C)C(=O)Nc1c(C)csc1C(=O)OC,Potency,[9],inactive
COc1c(O)cc2c(c1O)[C@@H]1O[C@@H](CO)[C@@H](O)[C@@H](O)[C@@H]1OC2=O,activation,[12],14.6%
same,Potency,[9],inactive
O=C(O)/C=C\c1ccc(O)c(O)c1,Potency,[7],inactive
same,Potency,[1],inactive
same,Potency,[8],inactive
CC[C@H](NC(C)C)[C@H](O)c1ccc(O)c(O)c1,Potency,[10],inactive
same,outcome,[11],inactive
same,outcome,[4],inactive
same,Potency,[9],inactive
OCCN1CCN(CC/C=C2\c3ccccc3Sc3ccc(C(F)(F)F)cc32)CC1,Potency,[10],0.891 µM (active)
CN(C)CCO[C@](C)(c1ccccc1)c1ccccn1,outcome,[11],inactive
CN(C)[C@@H]1C(=O)C(C(N)=O)=C(O)[C@]2(O)C(=O)C3=C(O)c4c(O)ccc(Cl)c4[C@H](O)[C@H]3C[C@@H]12,Potency,[7],inactive
same,Potency,[6],inactive
same,Potency,[10],inactive
same,outcome,[11],inactive
C[C@@H](CN(C)C)CN1c2ccccc2CCc2ccccc21,Potency,[1],5.01 µM (active)
same,Potency,[10],0.141 µM (active)
CN(C)CC[C@@H](c1ccccc1)c1ccccn1,Potency,[13],inactive
same,Potency,[6],inactive
same,Potency,[10],11.2 µM (active)
CC1=C(C(=O)O)N2C(=O)[C@@H](NC(=O)[C@@H](N)c3ccccc3)[C@@H]2SC1,Potency,[6],inactive
same,outcome,[4],inactive
CC(C)NC[C@H](O)c1cc(O)cc(O)c1,Potency,[9],inactive
CCN(CC)CCC[C@H](C)Nc1c2ccc(Cl)cc2nc2ccc(OC)cc12,Potency,[1],199 nM (active) and 126 nM (active)
same,Potency,[2],10 µM (active)
same,Potency,[9],inactive
CN1Cc2c(N)cccc2[C@H](c2ccccc2)C1,Potency,[1],6.31 µM (active)
same,outcome,[11],inactive
C[C@H](NCCc1ccc(O)cc1)[C@@H](O)c1ccc(O)cc1,Potency,[6],inactive
same,Potency,[10],12.6 µM (active)
CC(=O)O[C@]1(C(C)=O)CC[C@@H]2[C@@H]3C=C(Cl)C4=CC(=O)[C@H]5C[C@@H]5[C@]4(C)[C@H]3CC[C@]21C,Potency,[13],inactive
CCN(CC)CCC[C@H](C)Nc1ccnc2cc(Cl)ccc12,Potency,[10],5.01 µM (active)
C=C1C2CC[C@@]3(C)C(c4ccoc4)OC(=O)C[C@@]13OC1CC(O)C(C)(C)C(CC(=O)OC)[C@@]12C (stereo partly specified),Potency,[13],12.6 µM (active) and 7.94 µM (active)
same,Potency,[14],inactive
same,outcome,[15],inactive
Cc1ccccc1[C@@H](OCCN(C)C)c1ccccc1,Potency,[7],inactive
